Screening data from PubChem.
In the library only some 3.4% were active in any assay of this set; here they are far more common.
esBAF inh – SWI/SNF esBAF complex inhibition. AID 602393. reporter increase, % at 12.5 µM. mouse ES cells, Bmi1-luciferase knock-in reporter, 24 h; 100% = twice the neutral-well signal. actives 2% (n = 350,000); in the data active = activation above about 40%; inconclusive = no clear call, values can overlap the other calls;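 note: a rise in the Bmi1 reporter signal indicates esBAF inhibition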
Env fusion inh – HIV envelope-mediated fusion inhibition; inhibition, % at 12.3 µM; actives 1.1% (n = 360,000); HeLa-JRFL Env/CEM21 cell fusion, luciferase;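 active = mean replicate inhibition score of at least 50 and every replicate individually at or above 50; inconclusive = only one of the two criteria met; inactive = mean below 50 and not all replicates reaching 50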
miR122 inh – inhibitors of miR-122 in Huh7 cells. activation (reporter increase), % at 12.5 µM. actives 0.3% (n = 340,000). Huh7 miR-122 Renilla luciferase sensor, 48 h; neutral wells = 0, positive control = 100. AID 602342;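 active = mean replicate activation score at least 90 and every replicate individually at or above 90; inconclusive = only one of the two criteria met; inactive = neither criterion met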;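 note: higher luciferase means less miR-122 activity so hits act as miR-122 inhibitors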
Wnt act – activators of Wnt/beta-catenin signaling | Wnt/beta-catenin reporter cell assay, activator, plate reader | activation, % at 9.35 µM | actives 1.2% (n = 300,000) | AID 743398; in the data active = activation above about 30%, passing the limit was not always enough; inconclusive = no clear call, values can overlap the other calls
MITF act – MITF TRPM1 promoter activation in melanoma cells | SK-MEL-5 TRPM1-promoter luciferase, 24 h; % of positive control, neutral wells = 0 | activation, % at 12.5 µM | actives 0.75% (n = 300,000) | AID 588334;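 active = mean activation of at least 80% with every replicate also reaching 80%; inconclusive = mean reaches 80% but some replicate falls short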
A number is an active result; . = inactive; ? = inconclusive; / = no result given; ! = not active in a repeat; [ ] = remark or other dose.

SMILES | esBAF inh | Env fusion inh | miR122 inh | Wnt act | MITF act
C=CCC1(CC=C)CCCN1C(=O)C1CCC(=O)N(CCc2ccc(OC)cc2)C1 (centres undefined) | 68.7 | . | . | . | .
CCCNC(=O)c1oc2ccc3c(c2c1C)C(=O)CC(C)(C)O3 | . | . | . | 59 | 89
Cc1cnc(C(=O)Nc2nnc(C3CC3)s2)cn1 | . | . | . | . | /
COc1ccc(-c2cc3ccc(OCc4nn[nH]n4)cc3oc2=O)cc1OC | . | . | . | . | /
Cc1ccccc1-c1ccc2c(c1)O[C@H](CN(C)C(=O)c1ccccn1)[C@H](C)CN([C@H](C)CO)S2(=O)=O | . | . | . | / | /
COC(=O)[C@]1(C)N[C@H](CN(C)S(=O)(=O)c2ccc(F)cc2)[C@@H]2C(=O)N(Cc3ccccc3)C(=O)[C@@H]21 | . | . | / | . | .
COCCNC(=O)c1ccc2c3n(nc2c1)-c1ccc(Cl)cc1CO3 | 63 | . | . | . | 87
CCC(c1ccccc1)c1nc(-c2ccccn2)no1 (centres undefined) | 47 | / | . | / | .
COc1ccc(C(=O)N2CCN(c3ccc(F)cc3)CC2)cc1S(=O)(=O)NC1CC1 | 50 | . | . | . | .
O=C(C[C@H]1CC[C@@H]2[C@H](COC[C@H](O)CN2CCC(F)(F)F)O1)NCC1CCCCC1 | . | . | . | / | /
O=C(N[C@@H]1CC[C@H](CCNC(=O)C2CCCC2)O[C@H]1CO)c1ccccn1 | . | . | . | / | /
COc1ccc(NC(=O)c2ccc3[nH]c(C)c(C)c3c2)cc1 | 58 | . | . | . | 88
C[C@H](CO)N1C[C@H](C)[C@@H](CN(C)C(=O)C2CCC2)Oc2cc(-c3ccccc3)ccc2S1(=O)=O | / | . | . | / | /
O=S(=O)(NCC[C@@H]1CC[C@@H](NS(=O)(=O)c2ccccc2Cl)[C@@H](CO)O1)c1ccc(F)cc1 | . | . | / | / | /
Cc1ccc(NC(=O)Nc2cccs2)cc1 | . | / | . | / | .
CN1C(=O)c2cc(NC(=O)C3CCCC3)ccc2OC[C@H]2O[C@@H](CC(=O)Nc3ccccc3)CC[C@H]21 | . | . | . | / | /
Cc1noc(C)c1S(=O)(=O)Nc1ccc2c(c1)CC(=O)N([C@@H](C)CO)C[C@@H](C)[C@@H](CN(C)C(=O)NC1CCCCC1)O2 | . | . | . | / | /
Oc1cc(NCc2cccnc2)ccc1-c1nc2ccccc2o1 | 78 | . | . | 86 | /
CCCn1c(-c2ccc[nH]c2=O)nc2ccccc21 | . | . | . | . | .
Cc1cc(O)c(C(=O)Nc2cccc(Cl)c2)c(=O)n1C | 58.8 | . | / | . | .
C=C1C(=O)O[C@@H]2C[C@@H](C)[C@@H]3C=CC(=O)[C@@]3(C)[C@@H](OC(C)=O)[C@H]12 | / | 129 | / | . | /
C[C@H](CO)N1C[C@H](C)[C@@H](CN(C)Cc2ccc(C(F)(F)F)cc2)OCCCC[C@H](C)Oc2ccc(NC(=O)c3ccccc3)cc2C1=O | . | . | . | / | /
CC(C)CCOP(=O)(c1ccc(N(C)C)cc1)C(O)c1c(Cl)cccc1Cl (centres undefined) | . | 75 | . | . | .
COc1ccccc1NC(=O)N(C)C[C@@H]1Oc2ncc(C#CC(C)C)cc2C(=O)N([C@H](C)CO)C[C@H]1C | . | / | . | / | /
CCC(c1nc2ccccc2[nH]1)n1c(-c2cnccn2)nc2ccccc21 (centres undefined) | / | . | / | . | /
SMILES | esBAF inh | Env fusion inh | miR122 inh | Wnt act | MITF act
Cc1cc(NC(=O)c2ccccc2F)ncc1NC(=O)c1cccs1 | 50 | . | . | . | .
C[C@H](CO)N1C[C@H](C)[C@H](CN(C)Cc2ccncc2)OCCCC[C@H](C)Oc2ccc(NC(=O)Nc3ccc(F)cc3)cc2C1=O | . | . | . | / | /
O=C(Nc1ccc(Cl)cn1)Nc1ccccc1F | . | . | . | 39 | /
C(=N\NCc1ccccc1)/c1ccc2nccnc2c1 | / | . | . | . | /
CCCN(C)C[C@@H]1OCCCC[C@H](C)Oc2ccc(NC(=O)CCC(F)(F)F)cc2C(=O)N([C@@H](C)CO)C[C@@H]1C | . | . | . | / | /
O=C(NC(Nc1ncc(S(=O)(=O)c2ccc([N+](=O)[O-])cc2)s1)(C(F)(F)F)C(F)(F)F)c1ccc(Cl)cc1 | . | 144 | . | . | .
Cc1ccc(C(=O)Nc2ccc(N3CCCCC3)cc2)cc1 | . | . | . | ? | 106.3
Cc1noc(C)c1NC(=O)Nc1ccc2c(c1)C(=O)N([C@@H](C)CO)C[C@H](C)[C@H](CN(C)Cc1ccncc1)OCCCC[C@@H](C)O2 | . | . | . | / | /
CC(C)C#Cc1cnc2c(c1)C(=O)N([C@@H](C)CO)C[C@H](C)[C@@H](CN(C)Cc1ccc3c(c1)OCO3)O2 | . | . | . | / | /
COc1cccc(-c2ccc(SCc3ccccn3)nn2)c1 | / | . | / | ? | 114
S=C(Nc1ccccc1)c1nc2ccccc2s1 | / | . | / | 56 | .
O=C(Nc1ccccc1)c1cnc2n(c1=O)CCS2 | . | . | . | . | .
Cc1cc(C)c2oc(-c3cccc(N)c3)nc2c1 | 55.0 | . | . | . | /
Cc1cc(Br)ccc1OCC(=O)NC1CCCC1 | 52 | . | . | . | .
COc1ccc(S(=O)(=O)Nc2cccc3c2O[C@H](CN(C)Cc2ccc(Cl)c(Cl)c2)[C@@H](C)CN([C@H](C)CO)C3=O)cc1 | . | . | 97.7! | . | .
O=C1CCN(S(=O)(=O)c2ccccc2)CCN1CCOCc1ccc(C(F)(F)F)cc1 | . | . | . | . | .
C[C@H](CO)N1C[C@H](C)[C@H](CN(C)S(=O)(=O)c2cccs2)Oc2ccc(NC(=O)CCN3CCOCC3)cc2CC1=O | . | 56[16.7 µM] | . | / | /
C[C@H]1CN([C@@H](C)CO)C(=O)c2cc(NC(=O)Cc3cn(C)c4ccccc34)ccc2O[C@@H]1CN(C)S(=O)(=O)c1cccs1 | . | / | . | / | /
COc1cc(C(=O)N/N=c2/sc3ccccc3n2C)cc(OC)c1OC | / | . | . | . | .
CCC(=O)NC[C@H]1[C@@H](c2ccc(-c3cccc(F)c3)cc2)[C@@H](CO)N1C(=O)CC | . | / | . | / | /
CCOc1cccc2cc(-c3csc(NC(=O)CCC(=O)NCCN4CCCCC4C)n3)c(=O)oc12 (centres undefined) | . | . | . | . | 110
COc1ccc(Cn2nnnc2C(c2cc3cccc(C)c3[nH]c2=O)N2CCOCC2)cc1 (centres undefined) | . | 86 | . | / | .
CCOC(=O)CC1COCCN1C(=O)c1ccc2oc(Cc3ccccc3)nc2c1 (centres undefined) | 52 | . | . | . | ?
CN1c2ccc(-c3cccc(F)c3)cc2[C@H]2[C@H](CCN2C(=O)C2CC2)[C@H]1CO | . | / | 100[16.7 µM] | / | /
CC(Cc1ccccc1)NC(=O)c1cc2ccccc2o1 (centres undefined) | 82 | . | / | . | .
SMILES | esBAF inh | Env fusion inh | miR122 inh | Wnt act | MITF act
COc1ccc(S(=O)(=O)Nc2ccc3c(c2)CC(=O)N([C@H](C)CO)C[C@H](C)[C@H](CN(C)Cc2ccc(C(=O)Nc4ccccc4N)cc2)O3)cc1 | . | . | 212[16.7 µM] | / | /
Cc1noc(C(=O)Nc2cccc(O)c2)c1Cl | . | . | . | . | .
CC1=C([N+](=O)[O-])C(c2ccccc2)C2=C(N1)c1ccccc1C2=O (centres undefined) | . | 120 | . | . | /
CN1C(=O)c2cc(NC(=O)C3CCOCC3)ccc2OC[C@@H]2O[C@H](CC(=O)NCC3CCCCC3)CC[C@@H]21 | . | . | / | / | /
CC(=O)Nc1ccc2nc(-c3cccs3)[nH]c2c1 | . | / | . | . | .
Cc1ccc(N2C(=O)c3ccc(N)cc3C2=O)cc1C | 89.5 | . | . | / | /
CCN(C[C@H]1N[C@@](CC)(C(=O)OC)[C@H]2C(=O)N(Cc3ccccc3)C(=O)[C@@H]12)S(=O)(=O)c1ccc(OC)cc1 | . | 78 | . | . | .
O=C(c1ccco1)N1CCn2c1nc1ccccc12 | 46 | / | . | / | /
Cc1ccccc1S(=O)(=O)N1C[C@H]2[C@H]3C(=O)N(C4CCCCC4)C(=O)[C@H]3CC(=O)[C@H]2[C@@H]1c1ccc(Cl)cc1 | . | 132 | . | . | /
